# Laboratory results taken from PMC7862700, “An all-to-all approach to the identification of sequence-specific readers for epigenetic DNA modifications on cytosine”.
# Key:
# Experiment in all cases: DAPPL (digital affinity profiling via proximity ligation, sequencing); 10 mM Tris-HCl pH 7.5, 50 mM NaCl, 1 mM DTT, 4% glycerol, room temperature, 30 min; GST-TFs on glutathione beads, 16-mer random dsDNA library, 0.1% formaldehyde crosslink after washing; high values mean tight binding
# FLI1 = target: T1, FLI1 (Homo sapiens, UniProt Q01543 1-452); conditions: protein: recombinant; tags: N-terminal GST; dsDNA, one strand shown
# T1 sequence: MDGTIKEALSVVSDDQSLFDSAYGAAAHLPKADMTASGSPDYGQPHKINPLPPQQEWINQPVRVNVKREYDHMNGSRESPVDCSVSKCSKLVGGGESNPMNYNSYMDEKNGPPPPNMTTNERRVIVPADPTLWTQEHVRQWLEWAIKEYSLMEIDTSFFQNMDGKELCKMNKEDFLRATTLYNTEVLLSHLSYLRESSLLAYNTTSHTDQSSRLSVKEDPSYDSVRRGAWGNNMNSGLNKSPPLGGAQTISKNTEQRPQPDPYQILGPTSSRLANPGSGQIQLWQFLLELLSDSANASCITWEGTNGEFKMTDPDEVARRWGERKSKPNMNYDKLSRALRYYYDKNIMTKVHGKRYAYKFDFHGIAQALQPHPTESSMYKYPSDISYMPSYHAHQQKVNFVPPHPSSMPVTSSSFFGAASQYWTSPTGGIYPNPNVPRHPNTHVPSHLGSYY
# How it was run: (§1)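 Beads coated with glutathione captured GST-fused human transcription factors that had been expressed in yeast, and the factors were then given DNA barcodes and pooled with a tag-only sample. The pools were incubated with 200 nmole of a random double-stranded 16-mer DNA library in Tris/NaCl/DTT/glycerol buffer for 30 min at room temperature, washed, crosslinked with 0.1% formaldehyde and proximity-ligated with BsaI/T4 ligase at 37 °C for 1 h. PCR amplification and Illumina NextSeq500 sequencing came last. Binding signal is each hexamer's read frequency for a factor divided by its frequency for the tag-only sample.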
# ELK1 = target: T2, ELK1 (Homo sapiens, UniProt P19419 1-428); conditions: protein: recombinant; tags: N-terminal GST; dsDNA, one strand shown
# T2 sequence: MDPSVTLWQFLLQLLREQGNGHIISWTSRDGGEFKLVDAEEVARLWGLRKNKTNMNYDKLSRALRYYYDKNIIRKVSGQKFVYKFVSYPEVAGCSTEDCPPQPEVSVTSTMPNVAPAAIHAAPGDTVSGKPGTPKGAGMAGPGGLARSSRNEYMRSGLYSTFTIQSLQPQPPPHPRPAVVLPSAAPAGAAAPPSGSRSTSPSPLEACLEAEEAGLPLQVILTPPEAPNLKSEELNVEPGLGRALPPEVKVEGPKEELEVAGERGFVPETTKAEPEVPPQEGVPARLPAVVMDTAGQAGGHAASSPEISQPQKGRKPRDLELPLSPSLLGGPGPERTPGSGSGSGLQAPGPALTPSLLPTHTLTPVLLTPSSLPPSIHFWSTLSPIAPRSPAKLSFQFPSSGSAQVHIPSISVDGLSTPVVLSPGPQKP
# How it was run: as §1
# GABPA = target: T3, GABPA (Homo sapiens, UniProt Q06546 1-454); conditions: protein: recombinant; tags: N-terminal GST; dsDNA, one strand shown
# T3 sequence: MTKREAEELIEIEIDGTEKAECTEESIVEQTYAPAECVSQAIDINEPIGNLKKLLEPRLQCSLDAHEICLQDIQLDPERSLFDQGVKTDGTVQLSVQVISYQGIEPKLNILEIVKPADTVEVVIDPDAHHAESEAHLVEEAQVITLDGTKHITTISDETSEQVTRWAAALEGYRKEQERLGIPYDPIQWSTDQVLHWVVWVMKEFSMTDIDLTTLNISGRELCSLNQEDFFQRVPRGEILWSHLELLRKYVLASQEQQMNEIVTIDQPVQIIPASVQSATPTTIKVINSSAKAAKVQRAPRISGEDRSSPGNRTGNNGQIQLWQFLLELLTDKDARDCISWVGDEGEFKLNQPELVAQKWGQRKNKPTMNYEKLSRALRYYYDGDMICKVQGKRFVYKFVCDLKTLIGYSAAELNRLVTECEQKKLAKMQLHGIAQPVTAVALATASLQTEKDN
# How it was run: as §1
# ERG = target: T4, ERG (Homo sapiens, UniProt P11308 1-479); conditions: protein: recombinant; tags: N-terminal GST; dsDNA, one strand shown
# T4 sequence: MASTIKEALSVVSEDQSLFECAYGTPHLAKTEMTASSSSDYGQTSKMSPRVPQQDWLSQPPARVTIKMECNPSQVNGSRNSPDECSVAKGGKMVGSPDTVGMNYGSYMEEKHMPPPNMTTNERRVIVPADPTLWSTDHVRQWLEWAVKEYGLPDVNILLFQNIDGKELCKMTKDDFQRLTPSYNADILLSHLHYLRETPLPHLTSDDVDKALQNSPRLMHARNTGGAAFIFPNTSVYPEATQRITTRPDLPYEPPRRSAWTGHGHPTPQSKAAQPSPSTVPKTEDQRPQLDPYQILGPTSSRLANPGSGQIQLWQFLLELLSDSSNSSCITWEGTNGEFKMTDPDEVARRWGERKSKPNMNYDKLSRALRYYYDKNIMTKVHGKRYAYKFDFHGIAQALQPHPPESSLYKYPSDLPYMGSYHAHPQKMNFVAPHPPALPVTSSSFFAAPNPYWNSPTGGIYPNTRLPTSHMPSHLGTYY
# How it was run: as §1
# ELF1 = ELF1 (Homo sapiens, UniProt P32519 1-619); conditions: protein: recombinant; tags: N-terminal GST; dsDNA, one strand shown
# How it was run: as §1
# EHF = target: T5, EHF (Homo sapiens, UniProt Q9NZC4 1-300); conditions: protein: recombinant; tags: N-terminal GST; dsDNA, one strand shown
# T5 sequence: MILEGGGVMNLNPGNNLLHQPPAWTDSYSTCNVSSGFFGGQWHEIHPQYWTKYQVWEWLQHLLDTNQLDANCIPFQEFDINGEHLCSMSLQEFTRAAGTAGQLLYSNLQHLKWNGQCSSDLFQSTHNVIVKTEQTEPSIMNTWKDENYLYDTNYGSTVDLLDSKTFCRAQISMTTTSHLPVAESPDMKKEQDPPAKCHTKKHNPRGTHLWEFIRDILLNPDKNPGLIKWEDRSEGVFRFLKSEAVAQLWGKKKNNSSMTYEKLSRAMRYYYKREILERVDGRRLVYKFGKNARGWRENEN
# How it was run: as §1
# SPI1 = SPI1 (Homo sapiens, UniProt P17947 1-270); conditions: protein: recombinant; tags: N-terminal GST; dsDNA, one strand shown
# How it was run: as §1
# SPIB = SPIB (Homo sapiens, UniProt Q01892 1-262); conditions: protein: recombinant; tags: N-terminal GST; dsDNA, one strand shown
# How it was run: as §1
# ELK3 = target: T6, ELK3 (Homo sapiens, UniProt P41970 1-407); conditions: protein: recombinant; tags: N-terminal GST; dsDNA, one strand shown
# T6 sequence: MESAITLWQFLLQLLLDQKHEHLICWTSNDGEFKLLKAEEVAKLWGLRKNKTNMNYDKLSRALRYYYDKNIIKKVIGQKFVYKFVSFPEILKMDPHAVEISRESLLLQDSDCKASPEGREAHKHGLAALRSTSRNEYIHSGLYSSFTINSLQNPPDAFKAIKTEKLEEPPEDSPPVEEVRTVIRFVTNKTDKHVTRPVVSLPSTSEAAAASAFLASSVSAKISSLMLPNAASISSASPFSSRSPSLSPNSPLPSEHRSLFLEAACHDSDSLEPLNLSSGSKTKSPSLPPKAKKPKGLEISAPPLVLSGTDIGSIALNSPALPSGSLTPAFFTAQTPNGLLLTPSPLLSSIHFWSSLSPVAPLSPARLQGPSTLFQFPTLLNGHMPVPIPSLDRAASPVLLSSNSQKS
# How it was run: as §1
# FEV = target: T7, FEV (Homo sapiens, UniProt Q99581 1-238); conditions: protein: recombinant; tags: N-terminal GST; dsDNA, one strand shown
# T7 sequence: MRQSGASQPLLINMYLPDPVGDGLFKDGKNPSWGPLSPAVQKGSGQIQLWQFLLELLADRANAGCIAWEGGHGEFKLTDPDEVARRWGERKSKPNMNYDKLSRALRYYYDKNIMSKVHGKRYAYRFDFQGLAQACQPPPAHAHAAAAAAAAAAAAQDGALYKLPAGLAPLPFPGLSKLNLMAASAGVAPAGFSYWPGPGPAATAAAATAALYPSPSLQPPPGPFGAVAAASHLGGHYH
# How it was run: as §1
# ETV5 = ETV5 (Homo sapiens, UniProt P41161 1-510); conditions: protein: recombinant; tags: N-terminal GST; dsDNA, one strand shown
# How it was run: as §1
# HSF1 = HSF1 (Homo sapiens, UniProt Q00613 1-529); conditions: protein: recombinant; tags: N-terminal GST; chain copies: 3; dsDNA, one strand shown
# How it was run: as §1
# SPIC = target: T8, SPIC (Homo sapiens, UniProt Q8N5J4 1-248); conditions: protein: recombinant; tags: N-terminal GST; dsDNA, one strand shown
# T8 sequence: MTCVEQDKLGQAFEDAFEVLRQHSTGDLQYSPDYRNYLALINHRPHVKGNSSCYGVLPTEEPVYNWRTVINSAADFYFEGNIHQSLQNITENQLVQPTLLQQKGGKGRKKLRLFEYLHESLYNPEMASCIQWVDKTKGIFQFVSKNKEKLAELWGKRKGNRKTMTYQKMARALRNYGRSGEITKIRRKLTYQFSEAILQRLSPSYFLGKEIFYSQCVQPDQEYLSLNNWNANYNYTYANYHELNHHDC
# How it was run: as §1
# ELF4 = ELF4 (Homo sapiens, UniProt Q99607 1-663); conditions: protein: recombinant; tags: N-terminal GST; dsDNA, one strand shown
# How it was run: as §1
# ELF3 = target: T9, ELF3 (Homo sapiens, UniProt P78545 1-371); conditions: protein: recombinant; tags: N-terminal GST; dsDNA, one strand shown
# T9 sequence: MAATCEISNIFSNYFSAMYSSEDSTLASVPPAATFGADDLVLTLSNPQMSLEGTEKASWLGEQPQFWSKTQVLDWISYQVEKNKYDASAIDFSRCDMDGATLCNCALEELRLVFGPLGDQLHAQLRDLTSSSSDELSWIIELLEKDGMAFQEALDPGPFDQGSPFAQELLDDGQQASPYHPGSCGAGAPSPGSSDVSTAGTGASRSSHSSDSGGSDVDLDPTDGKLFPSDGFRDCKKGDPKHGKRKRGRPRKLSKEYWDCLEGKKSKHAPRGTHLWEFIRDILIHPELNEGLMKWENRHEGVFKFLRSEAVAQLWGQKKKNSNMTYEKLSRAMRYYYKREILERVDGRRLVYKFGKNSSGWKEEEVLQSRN
# How it was run: as §1
# CRX = CRX (Homo sapiens, UniProt O43186 1-299); conditions: protein: recombinant; tags: N-terminal GST; dsDNA, one strand shown
# How it was run: as §1
# ETV1 = ETV1 (Homo sapiens, UniProt P50549 1-477); conditions: protein: recombinant; tags: N-terminal GST; dsDNA, one strand shown
# How it was run: as §1
# Sequence of ELF4 (Q99607 whole entry): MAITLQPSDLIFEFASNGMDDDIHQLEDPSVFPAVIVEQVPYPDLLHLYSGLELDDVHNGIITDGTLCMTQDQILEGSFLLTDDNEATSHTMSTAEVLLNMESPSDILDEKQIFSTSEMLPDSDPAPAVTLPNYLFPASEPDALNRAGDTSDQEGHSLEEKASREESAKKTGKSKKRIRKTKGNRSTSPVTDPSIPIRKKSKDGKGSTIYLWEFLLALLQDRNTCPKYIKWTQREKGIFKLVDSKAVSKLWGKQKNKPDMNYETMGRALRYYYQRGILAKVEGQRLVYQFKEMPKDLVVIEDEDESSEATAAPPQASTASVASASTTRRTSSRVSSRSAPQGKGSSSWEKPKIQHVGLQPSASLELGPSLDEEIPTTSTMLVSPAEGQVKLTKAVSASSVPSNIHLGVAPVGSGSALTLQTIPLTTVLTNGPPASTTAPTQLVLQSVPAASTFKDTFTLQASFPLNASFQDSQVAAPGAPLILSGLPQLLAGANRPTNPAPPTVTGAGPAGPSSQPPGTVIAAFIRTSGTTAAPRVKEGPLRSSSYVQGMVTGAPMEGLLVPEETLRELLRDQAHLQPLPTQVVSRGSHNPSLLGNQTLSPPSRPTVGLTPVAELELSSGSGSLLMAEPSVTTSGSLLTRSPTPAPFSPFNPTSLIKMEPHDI
# Sequence of ELF1 (P32519 whole entry): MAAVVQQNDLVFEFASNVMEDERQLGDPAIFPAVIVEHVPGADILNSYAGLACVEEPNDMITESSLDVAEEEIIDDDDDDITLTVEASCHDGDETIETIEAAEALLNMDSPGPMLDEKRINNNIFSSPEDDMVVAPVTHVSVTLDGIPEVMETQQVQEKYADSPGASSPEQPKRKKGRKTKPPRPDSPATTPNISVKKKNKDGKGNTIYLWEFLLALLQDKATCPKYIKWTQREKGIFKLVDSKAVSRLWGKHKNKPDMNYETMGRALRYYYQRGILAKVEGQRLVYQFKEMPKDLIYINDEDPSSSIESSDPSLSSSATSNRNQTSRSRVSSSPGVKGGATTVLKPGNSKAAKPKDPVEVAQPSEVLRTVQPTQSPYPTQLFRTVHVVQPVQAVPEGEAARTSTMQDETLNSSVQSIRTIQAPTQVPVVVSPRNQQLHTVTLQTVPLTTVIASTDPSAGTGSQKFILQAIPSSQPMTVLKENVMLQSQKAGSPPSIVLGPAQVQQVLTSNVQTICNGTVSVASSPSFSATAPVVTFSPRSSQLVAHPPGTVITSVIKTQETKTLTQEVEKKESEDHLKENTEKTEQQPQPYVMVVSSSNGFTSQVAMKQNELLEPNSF
# Sequence of SPIB (Q01892 whole entry): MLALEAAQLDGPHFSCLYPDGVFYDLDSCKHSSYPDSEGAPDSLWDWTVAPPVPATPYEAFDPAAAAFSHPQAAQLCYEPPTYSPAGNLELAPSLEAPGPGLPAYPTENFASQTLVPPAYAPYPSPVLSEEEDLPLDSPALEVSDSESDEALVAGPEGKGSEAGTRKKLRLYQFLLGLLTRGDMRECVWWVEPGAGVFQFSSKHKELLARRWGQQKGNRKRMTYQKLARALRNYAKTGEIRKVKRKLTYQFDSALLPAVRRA
# Sequence of CRX (O43186 whole entry): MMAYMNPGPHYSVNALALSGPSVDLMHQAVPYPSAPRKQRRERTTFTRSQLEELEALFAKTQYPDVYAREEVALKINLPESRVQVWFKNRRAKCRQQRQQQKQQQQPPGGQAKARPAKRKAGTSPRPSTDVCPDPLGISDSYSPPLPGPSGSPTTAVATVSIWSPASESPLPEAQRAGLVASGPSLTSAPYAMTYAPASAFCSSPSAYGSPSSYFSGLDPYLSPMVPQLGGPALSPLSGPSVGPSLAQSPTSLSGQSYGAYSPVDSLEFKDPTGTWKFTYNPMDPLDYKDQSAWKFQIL
# Sequence of ETV1 (P50549 whole entry): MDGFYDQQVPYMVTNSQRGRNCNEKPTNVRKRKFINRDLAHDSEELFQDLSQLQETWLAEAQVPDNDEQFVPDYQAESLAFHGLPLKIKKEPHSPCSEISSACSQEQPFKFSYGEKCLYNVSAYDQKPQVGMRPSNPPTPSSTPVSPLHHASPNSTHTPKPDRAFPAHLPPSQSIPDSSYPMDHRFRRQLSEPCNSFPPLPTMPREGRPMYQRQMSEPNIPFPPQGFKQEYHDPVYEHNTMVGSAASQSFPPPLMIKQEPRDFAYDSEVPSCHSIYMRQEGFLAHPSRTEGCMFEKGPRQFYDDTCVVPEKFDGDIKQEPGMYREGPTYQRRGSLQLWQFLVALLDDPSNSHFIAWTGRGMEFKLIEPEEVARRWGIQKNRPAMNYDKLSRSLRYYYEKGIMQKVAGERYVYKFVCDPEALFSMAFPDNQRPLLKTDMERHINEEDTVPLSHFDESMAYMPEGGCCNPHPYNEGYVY
# Sequence of HSF1 (Q00613 whole entry): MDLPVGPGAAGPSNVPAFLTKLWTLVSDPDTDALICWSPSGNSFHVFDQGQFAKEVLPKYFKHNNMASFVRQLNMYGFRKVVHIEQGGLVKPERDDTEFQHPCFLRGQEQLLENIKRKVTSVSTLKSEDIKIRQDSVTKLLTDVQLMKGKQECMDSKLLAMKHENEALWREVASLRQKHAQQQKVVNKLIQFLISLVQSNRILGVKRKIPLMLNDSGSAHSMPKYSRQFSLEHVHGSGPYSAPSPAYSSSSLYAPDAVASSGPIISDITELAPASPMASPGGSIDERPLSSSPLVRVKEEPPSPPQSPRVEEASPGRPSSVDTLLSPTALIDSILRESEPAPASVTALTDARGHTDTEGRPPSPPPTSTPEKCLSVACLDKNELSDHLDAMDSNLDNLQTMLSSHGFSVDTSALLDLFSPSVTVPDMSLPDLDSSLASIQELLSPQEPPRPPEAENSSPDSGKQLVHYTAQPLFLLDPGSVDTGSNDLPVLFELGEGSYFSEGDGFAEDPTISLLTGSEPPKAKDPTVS
# Sequence of ETV5 (P41161 whole entry): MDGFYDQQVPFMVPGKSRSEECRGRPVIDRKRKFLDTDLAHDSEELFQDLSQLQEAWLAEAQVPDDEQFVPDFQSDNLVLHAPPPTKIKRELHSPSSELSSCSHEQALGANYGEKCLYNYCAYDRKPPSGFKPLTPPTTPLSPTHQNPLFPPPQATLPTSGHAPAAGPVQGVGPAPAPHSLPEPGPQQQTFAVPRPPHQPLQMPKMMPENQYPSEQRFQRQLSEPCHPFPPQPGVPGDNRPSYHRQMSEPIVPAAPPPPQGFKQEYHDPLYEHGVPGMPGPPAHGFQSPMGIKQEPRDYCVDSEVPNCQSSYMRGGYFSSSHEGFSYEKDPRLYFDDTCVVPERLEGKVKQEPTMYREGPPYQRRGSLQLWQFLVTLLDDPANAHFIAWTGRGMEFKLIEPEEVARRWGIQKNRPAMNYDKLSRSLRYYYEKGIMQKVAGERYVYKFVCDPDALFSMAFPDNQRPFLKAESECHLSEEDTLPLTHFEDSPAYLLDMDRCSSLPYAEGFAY
sequence,measurement,setting,value
TGGAAA,binding signal,FLI1,"1.09 fold enrichment (6-mer frequency, TF over GST control)"
same,binding signal,ELK1,"1.12 fold enrichment (6-mer frequency, TF over GST control)"
same,binding signal,GABPA,"1.19 fold enrichment (6-mer frequency, TF over GST control)"
same,binding signal,ERG,"1.11 fold enrichment (6-mer frequency, TF over GST control)"
same,binding signal,ELF1,"1.04 fold enrichment (6-mer frequency, TF over GST control)"
same,binding signal,EHF,"1.1 fold enrichment (6-mer frequency, TF over GST control)"
same,binding signal,SPI1,"1.16 fold enrichment (6-mer frequency, TF over GST control)"
same,binding signal,SPIB,"1.17 fold enrichment (6-mer frequency, TF over GST control)"
same,binding signal,ELK3,"1.15 fold enrichment (6-mer frequency, TF over GST control)"
same,binding signal,FEV,"1.03 fold enrichment (6-mer frequency, TF over GST control)"
same,binding signal,ETV5,"1.14 fold enrichment (6-mer frequency, TF over GST control)"
same,binding signal,HSF1,"2.23 fold enrichment (6-mer frequency, TF over GST control)"
same,binding signal,SPIC,"1.17 fold enrichment (6-mer frequency, TF over GST control)"
same,binding signal,ELF4,"1.12 fold enrichment (6-mer frequency, TF over GST control)"
same,binding signal,ELF3,"1.15 fold enrichment (6-mer frequency, TF over GST control)"
same,binding signal,CRX,"1.23 fold enrichment (6-mer frequency, TF over GST control)"
same,binding signal,ETV1,"1.11 fold enrichment (6-mer frequency, TF over GST control)"
